Out of some 360,000 compounds screened, about 3,000 (0.83%) were called active. Cut-off read from the data, not from the text of the source: active = inhibition above about 38%; inactive = the rest. Shown is part of a subset that was picked to be rich in actives.
molecular target: G-protein coupled receptor 183 (Homo sapiens) (UniProt P32249); assay: EBI2 receptor antagonists, beta-arrestin recruitment, primary screen, cell-based, luminescence, 7a,25-OHC stimulation, uHTS (AID 651636); settings: 7a,25-OHC stimulated, at 5 µM, stronger effect = higher value;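 note: enzyme fragment complementation signal reports receptor beta-arrestin coupling in cells; 0% = agonist plus DMSO wells and 100% = wells without agonist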
Sequence (P32249 whole entry, looked up, the tested form may be a part): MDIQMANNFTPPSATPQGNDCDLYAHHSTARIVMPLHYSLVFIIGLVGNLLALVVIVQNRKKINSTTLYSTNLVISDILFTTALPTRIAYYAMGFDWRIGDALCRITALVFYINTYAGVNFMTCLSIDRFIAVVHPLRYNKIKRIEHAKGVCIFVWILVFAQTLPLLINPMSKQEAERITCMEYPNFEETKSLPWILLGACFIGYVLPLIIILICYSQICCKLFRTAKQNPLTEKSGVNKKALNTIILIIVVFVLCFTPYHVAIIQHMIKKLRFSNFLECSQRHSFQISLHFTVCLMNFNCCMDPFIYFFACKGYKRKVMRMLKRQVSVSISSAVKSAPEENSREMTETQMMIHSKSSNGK

Row | Structure (SMILES) | inhibition
1 | Cc1cc(C)c2c(c1)NP(=S)(c1ccccc1)N2 (stereo not given) | 11.1% (inactive)
2 | O=C(COc1ccc2ccccc2c1)N1CCN(Cc2ccncc2)CC1 | 66.2% (active)
3 | COC(=O)C1=C(c2ccccc2OCc2ccccc2)C[C@@H]2CC[C@H]1N2C(=O)NCc1ccc(OC)cc1 | 26.2% (inactive)
4 | CC(C)c1ccc(OCC(=O)N2CCCN(C)CC2)cc1 | 2.02% (inactive)
5 | COc1ccc(NC(=O)c2cn(CCC#N)nc2-c2ccc([N+](=O)[O-])cc2)cc1 | -6.27% (inactive)
6 | O=C(Cc1ccccc1[N+](=O)[O-])N1CCN(Cc2ccc3c(c2)OCO3)CC1 | 5.95% (inactive)
7 | COC(=O)C1=C(c2cccc(OCc3ccccc3)c2)C[C@@H]2CC[C@H]1N2C(=O)NCc1ccc(Br)cc1 | 19% (inactive)
8 | CC(c1ccccc1)(c1ccccc1)c1ccncc1 | 11.4% (inactive)
9 | CC[N+](CC)(CC)CCCCCCCCCC[N+](CC)(CC)CC | 2.47% (inactive)
10 | COC(=O)C1=C(c2ccc(F)cc2OCc2ccccc2)C[C@@H]2CC[C@H]1N2C(=O)NCc1ccc(OC)c(OC)c1 | 9.54% (inactive)
11 | CC(=O)Nc1ccccc1C(=O)OCC(=O)c1cccc2ccccc12 | 12.7% (inactive)
12 | O=C(CCC(=O)N1C[C@H]2C[C@@H](C1)c1cccc(=O)n1C2)NCc1ccccc1C(F)(F)F | -0.966% (inactive)
13 | COc1cccc(C(=O)N2C[C@H]3C[C@@H](C2)c2cccc(=O)n2C3)c1 | -6.08% (inactive)
14 | O=C(CN1CCCCC1)Nc1ccc(Br)cc1C(=O)c1ccccc1Cl | -11.6% (inactive)
15 | CN(c1ccccc1)c1ccc([N+](=O)[O-])c2nonc12 | 1.86% (inactive)
16 | CCc1ccc(OCC(=O)N2CCN(CC(=O)Nc3ccccc3Cl)CC2)cc1 | 73.1% (active)
17 | CC(=O)OC1C2(CC3N4C(=O)C5(CO)SSC4(CC31O)C(=O)N5C)OC(C)C(C)(C)C2=O (stereo not given) | 94.4% (active)
18 | CC(C)(C)[C@]1(O)C[C@@H]2OC(=O)C[C@@]23C(=O)O[C@@H]2OC(=O)[C@H](O)[C@]213 | -2.99% (inactive)
19 | C[C@H]1CN([C@@H](C)CO)C(=O)CCCn2nncc2CO[C@H]1CN(C)C(=O)Oc1cccc2ccccc12 | -6.15% (inactive)
20 | COC(=O)C1=C(c2ccc(OCc3ccccc3)cc2)C[C@@H]2CC[C@H]1N2C(=O)NCc1cccc(F)c1 | 64.5% (active)
21 | CN(C)c1nc(N(C)C)nc(N(C#N)CCCl)n1 | 2.53% (inactive)
22 | COC(=O)C1=C(c2ccc(OCc3ccccc3)cc2)C[C@@H]2CC[C@H]1N2C(=O)NCc1ccc(Cl)cc1 | 22.1% (inactive)
23 | CCOP(=S)(OCC)C(O)CCCCCn1c(=O)c(F)cn(C2CCCO2)c1=O (stereo not given) | -1.97% (inactive)
24 | O=C1NC(=O)N(CCc2ccc(F)cc2)C(=O)/C1=C/C=C/c1ccccc1 | 58.5% (active)
25 | CCC(=O)c1ccc(OCC(=O)N2CCN(CC(=O)Nc3ccc(C)cc3)CC2)cc1 | 6.66% (inactive)

Reference: PubChem BioAssay AID651636 (Sanford-Burnham Center for Chemical Genomics, 2012)
